From PubChem BioAssay (NCI)
Several values for one entry are separate records, joined by “and”; a condition that tells them apart may be missing. Equal values may be shown once. This is part of a sample that, as a whole, favours compounds with a hit. Of some 79,000 tested, about 15% had one in any assay. Where a structure was tested more than once in an assay, its records may differ in their call. Activity calls are given as the source filed them. No stated cut-off is given here; in the data, active means growth inhibition above about 70%; inactive means the rest.

Tests used:
[1] = NCI Yeast Anticancer Drug Screen. Data for the rad52 strain (AID 147);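 further: 0% = growth of vehicle-treated control cultures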; conditions: S. cerevisiae rad52 mutant growth inhibition, stronger effect = higher value
Method in brief: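 Here a repair-compromised yeast strain receives each compound; its growth is then quantified and normalised to vehicle-only controls.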

[2] = NCI Yeast Anticancer Drug Screen. Data for the wt1 strain (AID 149);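 further: 0% = growth of vehicle-treated wt1 cultures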; conditions: S. cerevisiae wt1 strain (SPY 50644) growth inhibition, stronger effect = higher value
Method in brief: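 Each compound is tested on wt1 yeast and the loss of growth versus vehicle gives the inhibition value.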

[3] = NCI Yeast Anticancer Drug Screen. Data for the rad50EPP+ strain (AID 151);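 further: 0% = growth of vehicle-treated control cultures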; conditions: S. cerevisiae rad50 mutant strain, stronger effect = higher value
Method in brief: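 Read-out is yeast growth inhibition relative to vehicle; cells used were the rad50EPP+ strain.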

[4] = NCI Yeast Anticancer Drug Screen. Data for the mgt1 strain (AID 153); conditions: S. cerevisiae mgt1 mutant growth inhibition, stronger effect = higher value
Method in brief: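 Measured: inhibition of mgt1 yeast growth by compound, normalized to vehicle-treated cultures.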

[5] = NCI Yeast Anticancer Drug Screen. Data for the rad50 strain (AID 155);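 further: 0% = growth of vehicle-only cultures of the same strain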; conditions: S. cerevisiae rad50 strain growth inhibition, stronger effect = higher value
Method in brief: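 Vehicle-treated cultures provide the reference for the growth inhibition reported for compound-exposed, repair-deficient yeast.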

[6] = NCI Yeast Anticancer Drug Screen. Data for the mec2-1 strain (AID 157); conditions: S. cerevisiae mec2-1 strain, stronger effect = higher value
Method in brief: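 Using mec2-1 yeast: add compound, measure growth, express inhibition versus vehicle-treated cultures.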

[7] = NCI Yeast Anticancer Drug Screen. Data for the rad14 strain (AID 159);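 further: 0% = growth of vehicle-treated control cultures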; conditions: S. cerevisiae rad14 strain growth inhibition, stronger effect = higher value
Method in brief: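 Inhibition of growth is reported for a repair-deficient yeast mutant following compound treatment, calculated relative to cultures that received vehicle.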

[8] = NCI Yeast Anticancer Drug Screen. Data for the sgs1 mgt1 strain (AID 161);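 further: 0% = growth of cultures given vehicle only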; conditions: S. cerevisiae sgs1 mgt1 strain, stronger effect = higher value
Method in brief: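 Yeast cells carrying a defined DNA-repair defect were exposed to test compounds. Growth inhibition was measured relative to vehicle-treated controls.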

[9] = NCI Yeast Anticancer Drug Screen. Data for the CLN2oe strain (AID 163);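 further: 0% = growth of vehicle-only control cultures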; conditions: S. cerevisiae CLN2oe strain, stronger effect = higher value
Method in brief: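 Whole-cell yeast growth assay. A strain engineered for altered cell-cycle control received compound, and inhibition relative to vehicle-treated cultures was recorded.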

[10] = NCI Yeast Anticancer Drug Screen. Data for the cln2 rad14 strain (AID 165);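 further: 0% = growth equal to vehicle treated cultures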; conditions: S. cerevisiae cln2 rad14 strain, stronger effect = higher value
Method in brief: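 Yeast strain cln2 rad14, bearing defects in cell cycle control and DNA repair, serves as the test system; values reflect growth inhibition compared with vehicle.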

[11] = NCI Yeast Anticancer Drug Screen. Data for the bub3 strain (AID 167); conditions: S. cerevisiae bub3 mutant strain, stronger effect = higher value
Method in brief: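 Mutant yeast screening strain plus compound; vehicle-treated cultures serve as the 0% inhibition reference.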

[12] = NCI Yeast Anticancer Drug Screen. Data for the wt2 strain (AID 169); conditions: S. cerevisiae wt2 strain growth inhibition, stronger effect = higher value
Method in brief: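 Treated yeast vs. vehicle-treated yeast: growth inhibition determined.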

[13] = NCI Yeast Anticancer Drug Screen. Data for the mlh1 strain (AID 171);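 further: 0% = growth of vehicle-treated control cultures of the same strain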; conditions: S. cerevisiae mlh1 strain growth inhibition, stronger effect = higher value
Method in brief: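 A yeast strain with a defined genetic lesion serves as the test organism. Cultures receive compound or vehicle, and growth is measured.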

[14] = NCI Yeast Anticancer Drug Screen. Data for the sgs1 strain (AID 173);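 further: 0% = growth of vehicle-only control cultures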; conditions: S. cerevisiae sgs1 mutant, stronger effect = higher value
Method in brief: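 A genetically defined yeast mutant is incubated with the test compound, and its growth is compared to that of the same strain given vehicle.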

[15] = NCI Yeast Anticancer Drug Screen. Data for the mlh1 rad18 strain (AID 175); conditions: S. cerevisiae mlh1 rad18 strain growth inhibition, stronger effect = higher value
Method in brief: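 Steps: expose repair-defective yeast to compound; measure growth; express inhibition against vehicle-treated controls.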

[16] = NCI Yeast Anticancer Drug Screen. Data for the rad18 strain (AID 177); conditions: S. cerevisiae rad18 mutant growth inhibition, stronger effect = higher value
Method in brief: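 Measured value is growth inhibition of a yeast strain bearing a DNA repair alteration, referenced to vehicle-treated cells.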

[17] = at 5.0 µM (retest, dose inferred, filed as 0.5)
[18] = at 50.0 µM (retest, dose inferred, filed as 5.0)

Measured: growth inhibition

O=c1[nH]c2ccc(Cl)cc2o1
98% (active) and 64% (inactive): [5]; [18]
inactive: [1]; at 1.2 µM -14% | [1]; at 3.7 µM -10% | [1]; at 11.0 µM -11% | [1]; at 33.0 µM -13% | [1]; at 100.0 µM -1% | [2]; at 1.2 µM -30% | [2]; at 3.7 µM -28% | [2]; at 11.0 µM -33% | [2]; at 33.0 µM -32% | [2]; at 100.0 µM -23% | [3]; at 1.2 µM -43% | [3]; at 3.7 µM -42% | [3]; at 11.0 µM -33% | [3]; at 33.0 µM -52% | [3]; at 100.0 µM -64% | [4]; at 1.2 µM -45% | [4]; at 3.7 µM -37% | [4]; at 11.0 µM -28% | [4]; at 33.0 µM -33% | [4]; at 100.0 µM -23% | [5]; at 1.2 µM -31% | [5]; at 3.7 µM -23% | [5]; [17] 47% and 1% | [5]; at 11.0 µM -17% | [5]; at 33.0 µM -19% | [5]; at 50.0 µM 15.6% and 15.7% | [5]; at 100.0 µM -18% | [6]; at 1.2 µM -62% | [6]; at 3.7 µM -70% | [6]; [17] 48% and -3% | [6]; at 11.0 µM -60% | [6]; at 33.0 µM -47% | [6]; at 50.0 µM 3.9% and 2.1% | [6]; at 100.0 µM -53% | [7]; at 1.2 µM -44% | [7]; at 3.7 µM -38% | [7]; at 11.0 µM -28% | [7]; at 33.0 µM -35% | [7]; at 100.0 µM -32% | [8]; [17] 6% and 1% | [8]; [18] 20% and 51% | [8]; at 50.0 µM 15.4% and -2.75% | [9]; at 1.2 µM -25% | [9]; at 3.7 µM -26% | [9]; at 11.0 µM -30% | [9]; at 33.0 µM -34% | [9]; at 100.0 µM -15% | [10]; [17] 46% and 2% | [10]; [18] 53% and 43% | [10]; at 50.0 µM 23.1% and -1.85% | [11]; at 1.2 µM -15% | [11]; at 3.7 µM -1% | [11]; [17] 57% and 20% | [11]; at 11.0 µM 7% | [12]; at 1.2 µM -27% | [12]; at 3.7 µM -27% | [12]; at 11.0 µM -31% | [12]; at 33.0 µM -27% | [12]; at 100.0 µM -6% | [13]; at 1.2 µM -41% | [13]; at 3.7 µM -33% | [13]; at 11.0 µM -56% | [13]; at 33.0 µM -41% | [13]; at 100.0 µM -27% | [14]; at 1.2 µM -36% | [14]; at 3.7 µM -47% | [14]; at 11.0 µM -48% | [14]; at 33.0 µM -34% | [14]; at 100.0 µM -22% | [15]; [17] 52% and 1% | [15]; at 50.0 µM 24.9% and -2.65% | [16]; at 1.2 µM -39% | [16]; at 3.7 µM -34% | [16]; at 11.0 µM -46% | [16]; at 33.0 µM -38% | [16]; at 100.0 µM -21%
93% (active) and 68% (inactive): [6]; [18]
92% (active) and 32% (inactive): [15]; [18]
active: [11]; at 33.0 µM 71% | [11]; [18] 92% and 96% | [11]; at 50.0 µM 87.3% and 92% | [11]; at 100.0 µM 92%
